Consider one sequence from article PMC7862700, “An all-to-all approach to the identification of sequence-specific readers for epigenetic DNA modifications on cytosine”.

Assay in all cases: DAPPL (digital affinity profiling via proximity ligation, sequencing); 10 mM Tris-HCl pH 7.5, 50 mM NaCl, 1 mM DTT, 4% glycerol, room temperature, 30 min; GST-TFs on glutathione beads, 16-mer random dsDNA library, 0.1% formaldehyde crosslink after washing; high values mean tight binding
The target in one assay is T1, FEV (Homo sapiens, UniProt Q99581 1-238).
T1 sequence: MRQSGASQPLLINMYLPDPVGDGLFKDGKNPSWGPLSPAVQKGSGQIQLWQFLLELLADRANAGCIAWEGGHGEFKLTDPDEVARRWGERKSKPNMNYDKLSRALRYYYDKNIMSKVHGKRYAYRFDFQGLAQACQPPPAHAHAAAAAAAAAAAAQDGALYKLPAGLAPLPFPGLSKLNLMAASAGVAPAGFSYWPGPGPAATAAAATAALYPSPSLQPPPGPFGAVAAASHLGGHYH
The settings on record: protein: recombinant; tags: N-terminal GST; dsDNA, one strand shown. An outline of the steps:
(§1)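 Human transcription factors fused to GST were expressed in yeast, captured on glutathione beads, given DNA barcodes and pooled with a GST-only negative control. Pools were incubated with 200 nmole of a 16-mer random double-stranded DNA library in Tris/NaCl/DTT/glycerol buffer at room temperature for 30 min. They were then washed, crosslinked with 0.1% formaldehyde, proximity-ligated (BsaI/T4 ligase, 1 h, 37 °C), PCR-amplified and sequenced on an Illumina NextSeq500. Binding signal is each 6-mer's read frequency for a factor divided by its frequency for the GST control.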

A further assay deals with ETV5 (Homo sapiens, UniProt P41161 1-510). The settings on record: protein: recombinant; tags: N-terminal GST; dsDNA, one strand shown. The essentials:
as §1

The target in a further assay is HSF1 (Homo sapiens, UniProt Q00613 1-529). The settings on record: protein: recombinant; tags: N-terminal GST; chain copies: 3; dsDNA, one strand shown. The essentials: as §1
A further assay deals with T2, SPIC (Homo sapiens, UniProt Q8N5J4 1-248).
T2 sequence: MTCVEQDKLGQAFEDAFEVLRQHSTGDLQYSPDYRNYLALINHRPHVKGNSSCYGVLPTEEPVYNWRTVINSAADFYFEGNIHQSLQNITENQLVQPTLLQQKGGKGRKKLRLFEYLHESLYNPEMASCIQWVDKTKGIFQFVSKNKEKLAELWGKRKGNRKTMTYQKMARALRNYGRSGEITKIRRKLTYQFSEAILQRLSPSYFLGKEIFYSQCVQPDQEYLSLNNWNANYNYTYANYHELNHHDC
The settings on record: protein: recombinant; tags: N-terminal GST; dsDNA, one strand shown. The essentials: as §1

The target in another assay is ELF4 (Homo sapiens, UniProt Q99607 1-663). The settings on record: protein: recombinant; tags: N-terminal GST; dsDNA, one strand shown. An outline of the steps:
as §1

The target of the next assay is T3, ELK4 (Homo sapiens, UniProt P28324-2 1-405).
T3 sequence: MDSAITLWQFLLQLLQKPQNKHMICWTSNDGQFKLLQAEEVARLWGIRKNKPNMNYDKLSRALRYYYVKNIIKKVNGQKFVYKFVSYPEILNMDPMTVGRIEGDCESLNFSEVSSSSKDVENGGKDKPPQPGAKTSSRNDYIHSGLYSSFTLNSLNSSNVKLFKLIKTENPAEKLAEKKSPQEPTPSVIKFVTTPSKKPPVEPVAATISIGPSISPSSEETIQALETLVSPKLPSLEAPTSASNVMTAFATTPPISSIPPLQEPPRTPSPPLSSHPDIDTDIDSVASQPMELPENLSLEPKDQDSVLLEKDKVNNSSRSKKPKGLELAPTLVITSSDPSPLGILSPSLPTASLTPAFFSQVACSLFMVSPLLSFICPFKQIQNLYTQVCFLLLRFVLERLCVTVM
The settings on record: protein: recombinant; tags: N-terminal GST; dsDNA, one strand shown. The essentials: as §1

A further assay concerns the target T4, ETV2 (Homo sapiens, UniProt O00321 1-342).
T4 sequence: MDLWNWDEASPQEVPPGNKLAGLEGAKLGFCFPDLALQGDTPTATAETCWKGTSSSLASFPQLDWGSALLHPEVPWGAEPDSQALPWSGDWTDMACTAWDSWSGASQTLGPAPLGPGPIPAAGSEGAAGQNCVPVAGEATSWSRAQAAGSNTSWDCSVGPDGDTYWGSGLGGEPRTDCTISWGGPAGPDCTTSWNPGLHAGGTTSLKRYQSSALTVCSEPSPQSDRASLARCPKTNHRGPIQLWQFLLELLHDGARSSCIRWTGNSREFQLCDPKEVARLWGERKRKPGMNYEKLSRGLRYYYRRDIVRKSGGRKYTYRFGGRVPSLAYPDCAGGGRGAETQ
The settings on record: protein: recombinant; tags: N-terminal GST; dsDNA, one strand shown. An outline of the steps: as §1

The target of another assay is T5, ELF3 (Homo sapiens, UniProt P78545 1-371).
T5 sequence: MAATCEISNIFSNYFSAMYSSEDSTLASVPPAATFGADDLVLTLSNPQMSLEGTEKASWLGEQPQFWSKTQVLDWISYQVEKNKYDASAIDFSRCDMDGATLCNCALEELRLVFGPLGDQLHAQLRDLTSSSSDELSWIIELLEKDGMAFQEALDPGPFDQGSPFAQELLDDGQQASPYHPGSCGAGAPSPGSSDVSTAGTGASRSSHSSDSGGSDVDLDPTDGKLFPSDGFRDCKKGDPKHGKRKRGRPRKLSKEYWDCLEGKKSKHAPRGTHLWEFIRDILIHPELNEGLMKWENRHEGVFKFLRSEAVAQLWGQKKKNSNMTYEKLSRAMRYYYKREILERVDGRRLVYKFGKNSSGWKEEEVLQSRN
The settings on record: protein: recombinant; tags: N-terminal GST; dsDNA, one strand shown. The essentials: as §1

A further assay concerns the target CRX (Homo sapiens, UniProt O43186 1-299). The settings on record: protein: recombinant; tags: N-terminal GST; dsDNA, one strand shown. The essentials:
as §1

A further assay concerns the target ETV1 (Homo sapiens, UniProt P50549 1-477). The settings on record: protein: recombinant; tags: N-terminal GST; dsDNA, one strand shown. The essentials: as §1
The next assay has as its target T6, ERF (Homo sapiens, UniProt P50548 1-548).
T6 sequence: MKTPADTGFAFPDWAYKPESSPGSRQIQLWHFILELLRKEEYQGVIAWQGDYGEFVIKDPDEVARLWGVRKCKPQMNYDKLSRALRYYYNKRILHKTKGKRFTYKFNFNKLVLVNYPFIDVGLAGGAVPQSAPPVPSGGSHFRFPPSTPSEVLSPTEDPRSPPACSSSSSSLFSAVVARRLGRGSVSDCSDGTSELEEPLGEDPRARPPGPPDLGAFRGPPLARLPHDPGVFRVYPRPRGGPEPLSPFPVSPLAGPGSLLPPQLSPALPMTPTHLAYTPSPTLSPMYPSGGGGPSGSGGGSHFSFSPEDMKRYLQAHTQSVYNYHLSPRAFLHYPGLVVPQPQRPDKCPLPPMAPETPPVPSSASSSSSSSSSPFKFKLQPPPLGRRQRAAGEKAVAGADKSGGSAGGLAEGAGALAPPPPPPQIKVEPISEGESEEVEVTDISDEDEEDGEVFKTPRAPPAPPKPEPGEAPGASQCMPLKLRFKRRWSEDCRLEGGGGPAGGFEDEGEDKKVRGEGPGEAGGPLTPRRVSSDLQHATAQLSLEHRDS
The settings on record: protein: recombinant; tags: N-terminal GST; dsDNA, one strand shown. The essentials: as §1

Another assay addresses T7, ETV3L (Homo sapiens, UniProt Q6ZN32 1-361).
T7 sequence: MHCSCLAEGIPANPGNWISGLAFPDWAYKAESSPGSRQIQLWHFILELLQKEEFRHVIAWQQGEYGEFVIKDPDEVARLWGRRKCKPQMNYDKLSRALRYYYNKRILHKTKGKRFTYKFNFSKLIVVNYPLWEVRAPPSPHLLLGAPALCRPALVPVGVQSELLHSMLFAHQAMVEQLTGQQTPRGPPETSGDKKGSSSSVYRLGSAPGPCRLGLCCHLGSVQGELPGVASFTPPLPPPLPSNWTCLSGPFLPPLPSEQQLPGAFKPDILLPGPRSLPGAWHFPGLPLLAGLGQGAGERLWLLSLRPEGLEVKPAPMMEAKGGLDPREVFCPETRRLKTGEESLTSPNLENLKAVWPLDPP
The settings on record: protein: recombinant; tags: N-terminal GST; dsDNA, one strand shown. An outline of the steps:
as §1

A further assay has as its target T8, ETS2 (Homo sapiens, UniProt P15036 1-469).
T8 sequence: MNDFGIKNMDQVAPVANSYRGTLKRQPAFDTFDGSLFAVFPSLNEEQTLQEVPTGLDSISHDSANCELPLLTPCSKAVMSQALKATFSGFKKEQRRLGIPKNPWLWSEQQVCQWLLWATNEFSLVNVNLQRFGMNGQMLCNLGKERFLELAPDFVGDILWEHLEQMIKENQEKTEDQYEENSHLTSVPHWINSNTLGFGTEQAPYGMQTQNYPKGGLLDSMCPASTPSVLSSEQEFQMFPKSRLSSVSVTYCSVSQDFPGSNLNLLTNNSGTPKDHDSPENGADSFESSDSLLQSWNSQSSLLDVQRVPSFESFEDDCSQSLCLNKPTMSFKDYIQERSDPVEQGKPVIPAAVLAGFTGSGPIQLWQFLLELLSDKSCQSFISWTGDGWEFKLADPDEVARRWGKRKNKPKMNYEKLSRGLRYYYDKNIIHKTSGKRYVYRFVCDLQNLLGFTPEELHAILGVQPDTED
The settings on record: protein: recombinant; tags: N-terminal GST; dsDNA, one strand shown. An outline of the steps:
as §1

The next assay has as its target T9, SPDEF (Homo sapiens, UniProt O95238 1-335).
T9 sequence: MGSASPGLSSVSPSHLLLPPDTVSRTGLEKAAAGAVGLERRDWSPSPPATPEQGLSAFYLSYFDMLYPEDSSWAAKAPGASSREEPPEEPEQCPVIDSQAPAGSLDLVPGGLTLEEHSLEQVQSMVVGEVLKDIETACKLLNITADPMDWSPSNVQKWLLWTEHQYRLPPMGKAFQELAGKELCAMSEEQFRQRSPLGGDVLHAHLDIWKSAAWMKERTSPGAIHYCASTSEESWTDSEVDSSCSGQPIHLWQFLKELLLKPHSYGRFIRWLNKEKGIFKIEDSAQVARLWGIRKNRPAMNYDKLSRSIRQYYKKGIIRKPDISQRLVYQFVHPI
The settings on record: protein: recombinant; tags: N-terminal GST; dsDNA, one strand shown. An outline of the steps:
as §1

A further assay deals with T10, ETV7 (Homo sapiens, UniProt Q9Y603 1-341).
T10 sequence: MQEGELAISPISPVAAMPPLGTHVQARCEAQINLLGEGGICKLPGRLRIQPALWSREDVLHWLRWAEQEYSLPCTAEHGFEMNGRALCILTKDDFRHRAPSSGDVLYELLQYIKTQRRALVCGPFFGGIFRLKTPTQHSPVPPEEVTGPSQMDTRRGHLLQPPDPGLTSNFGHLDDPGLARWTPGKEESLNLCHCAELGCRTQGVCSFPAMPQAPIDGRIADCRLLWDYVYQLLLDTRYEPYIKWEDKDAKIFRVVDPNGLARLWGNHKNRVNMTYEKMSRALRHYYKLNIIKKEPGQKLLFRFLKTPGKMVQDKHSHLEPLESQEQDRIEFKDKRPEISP
The settings on record: protein: recombinant; tags: N-terminal GST; dsDNA, one strand shown. The essentials: as §1

In a further assay the target is T11, ELF5 (Homo sapiens, UniProt Q9UKW6-2 1-255).
T11 sequence: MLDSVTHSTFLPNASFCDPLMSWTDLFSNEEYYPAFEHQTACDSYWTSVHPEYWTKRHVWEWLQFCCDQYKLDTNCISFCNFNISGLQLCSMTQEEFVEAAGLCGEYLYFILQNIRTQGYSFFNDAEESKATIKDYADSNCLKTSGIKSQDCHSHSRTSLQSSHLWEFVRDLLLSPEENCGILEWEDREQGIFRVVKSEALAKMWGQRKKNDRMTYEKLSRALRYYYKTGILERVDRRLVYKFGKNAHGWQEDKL
The settings on record: protein: recombinant; tags: N-terminal GST; dsDNA, one strand shown. The essentials: as §1

Another assay deals with T12, ETV3 (Homo sapiens, UniProt P41162-2 1-143).
T12 sequence: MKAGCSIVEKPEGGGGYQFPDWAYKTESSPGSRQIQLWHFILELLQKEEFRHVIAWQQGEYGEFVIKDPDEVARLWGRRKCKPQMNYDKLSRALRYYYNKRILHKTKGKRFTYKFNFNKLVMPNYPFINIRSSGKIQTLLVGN
The settings on record: protein: recombinant; tags: N-terminal GST; dsDNA, one strand shown. The essentials:
as §1

Another assay has as its target ETV6 (Homo sapiens, UniProt P41212 1-452). The settings on record: protein: recombinant; tags: N-terminal GST; dsDNA, one strand shown. The essentials:
as §1

HSF1, sequence (Q00613 whole entry): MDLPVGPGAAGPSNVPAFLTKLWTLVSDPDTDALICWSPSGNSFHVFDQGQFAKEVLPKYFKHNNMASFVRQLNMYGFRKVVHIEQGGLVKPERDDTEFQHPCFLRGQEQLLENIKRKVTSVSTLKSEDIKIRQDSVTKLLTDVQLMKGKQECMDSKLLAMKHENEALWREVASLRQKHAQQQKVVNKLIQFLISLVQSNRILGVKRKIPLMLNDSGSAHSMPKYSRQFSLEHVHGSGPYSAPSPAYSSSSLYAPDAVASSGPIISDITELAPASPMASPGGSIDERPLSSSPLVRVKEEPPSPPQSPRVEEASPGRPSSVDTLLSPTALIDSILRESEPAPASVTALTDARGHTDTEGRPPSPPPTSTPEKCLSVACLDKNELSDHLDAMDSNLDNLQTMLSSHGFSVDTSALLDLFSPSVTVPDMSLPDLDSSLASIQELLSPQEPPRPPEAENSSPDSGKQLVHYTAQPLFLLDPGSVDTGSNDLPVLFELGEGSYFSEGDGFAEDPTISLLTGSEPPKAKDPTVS
ETV5, sequence (P41161 whole entry): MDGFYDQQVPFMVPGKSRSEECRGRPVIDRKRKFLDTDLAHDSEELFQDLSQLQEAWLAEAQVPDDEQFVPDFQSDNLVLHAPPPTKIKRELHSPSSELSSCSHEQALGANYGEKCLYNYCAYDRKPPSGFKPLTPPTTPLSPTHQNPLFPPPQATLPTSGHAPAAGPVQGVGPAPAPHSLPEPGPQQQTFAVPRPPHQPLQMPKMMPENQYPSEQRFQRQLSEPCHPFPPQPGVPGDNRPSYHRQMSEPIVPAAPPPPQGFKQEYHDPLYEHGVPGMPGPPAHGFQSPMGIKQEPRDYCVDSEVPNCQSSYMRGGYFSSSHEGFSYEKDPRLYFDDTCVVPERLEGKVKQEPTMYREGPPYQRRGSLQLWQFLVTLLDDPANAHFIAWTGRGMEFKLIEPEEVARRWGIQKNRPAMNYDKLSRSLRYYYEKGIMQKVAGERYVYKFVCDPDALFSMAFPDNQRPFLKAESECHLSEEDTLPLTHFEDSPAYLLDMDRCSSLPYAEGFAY
ETV6, sequence (P41212 whole entry): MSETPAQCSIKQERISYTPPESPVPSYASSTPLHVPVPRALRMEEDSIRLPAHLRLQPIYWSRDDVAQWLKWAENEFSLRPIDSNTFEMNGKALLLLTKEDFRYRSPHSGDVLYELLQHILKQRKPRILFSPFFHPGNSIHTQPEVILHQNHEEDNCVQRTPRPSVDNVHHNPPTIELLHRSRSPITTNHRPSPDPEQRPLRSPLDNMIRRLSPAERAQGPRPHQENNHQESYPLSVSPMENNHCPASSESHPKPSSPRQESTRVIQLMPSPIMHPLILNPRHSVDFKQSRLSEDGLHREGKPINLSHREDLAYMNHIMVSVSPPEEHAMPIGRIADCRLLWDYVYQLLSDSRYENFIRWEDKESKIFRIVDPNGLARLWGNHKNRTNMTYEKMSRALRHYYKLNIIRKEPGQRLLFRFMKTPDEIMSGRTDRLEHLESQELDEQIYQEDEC
CRX, sequence (O43186 whole entry): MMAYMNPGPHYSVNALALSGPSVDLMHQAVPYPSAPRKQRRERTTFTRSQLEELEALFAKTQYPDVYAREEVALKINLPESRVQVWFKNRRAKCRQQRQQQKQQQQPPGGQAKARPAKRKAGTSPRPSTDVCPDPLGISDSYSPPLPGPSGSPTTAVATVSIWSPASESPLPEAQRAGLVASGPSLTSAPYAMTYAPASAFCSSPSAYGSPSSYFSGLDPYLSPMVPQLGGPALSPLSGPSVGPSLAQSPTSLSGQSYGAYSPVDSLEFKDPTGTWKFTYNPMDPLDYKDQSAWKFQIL
ELF4, sequence (Q99607 whole entry): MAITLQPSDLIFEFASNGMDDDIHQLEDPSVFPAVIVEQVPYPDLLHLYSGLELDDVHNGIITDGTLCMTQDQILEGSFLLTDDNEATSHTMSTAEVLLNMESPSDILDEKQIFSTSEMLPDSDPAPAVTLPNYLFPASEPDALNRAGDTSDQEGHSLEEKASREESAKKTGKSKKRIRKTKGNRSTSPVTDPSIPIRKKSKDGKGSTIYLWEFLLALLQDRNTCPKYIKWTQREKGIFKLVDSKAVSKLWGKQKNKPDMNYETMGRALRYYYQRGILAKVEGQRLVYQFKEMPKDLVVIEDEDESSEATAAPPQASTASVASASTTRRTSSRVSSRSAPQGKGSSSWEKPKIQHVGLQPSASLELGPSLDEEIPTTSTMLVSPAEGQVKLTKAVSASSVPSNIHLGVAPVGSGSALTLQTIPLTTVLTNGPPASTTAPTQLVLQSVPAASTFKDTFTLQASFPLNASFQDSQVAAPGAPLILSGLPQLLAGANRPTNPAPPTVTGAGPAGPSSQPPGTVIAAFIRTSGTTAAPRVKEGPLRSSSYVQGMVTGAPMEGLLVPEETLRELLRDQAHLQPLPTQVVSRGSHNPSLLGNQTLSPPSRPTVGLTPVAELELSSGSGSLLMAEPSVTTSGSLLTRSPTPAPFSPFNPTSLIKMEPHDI
ETV1, sequence (P50549 whole entry): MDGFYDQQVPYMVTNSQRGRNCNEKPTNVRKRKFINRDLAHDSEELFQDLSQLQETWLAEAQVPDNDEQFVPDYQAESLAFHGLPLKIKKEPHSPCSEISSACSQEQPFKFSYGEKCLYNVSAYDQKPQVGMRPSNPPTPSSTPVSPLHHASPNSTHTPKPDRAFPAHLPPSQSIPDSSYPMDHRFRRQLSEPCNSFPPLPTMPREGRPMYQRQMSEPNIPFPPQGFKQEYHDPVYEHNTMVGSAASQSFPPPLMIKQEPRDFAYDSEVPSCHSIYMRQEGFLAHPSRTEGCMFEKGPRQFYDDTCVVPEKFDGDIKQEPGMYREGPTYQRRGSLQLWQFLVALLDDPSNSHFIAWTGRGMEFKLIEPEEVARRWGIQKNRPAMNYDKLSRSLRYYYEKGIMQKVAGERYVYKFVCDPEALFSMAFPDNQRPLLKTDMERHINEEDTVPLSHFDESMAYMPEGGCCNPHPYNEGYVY

Take CTAAGA: the binding signal in the assay with FEV was 1.08 fold enrichment (6-mer frequency, TF over GST control); with ETV5 it was 1.24 fold enrichment (6-mer frequency, TF over GST control); in the assay with HSF1, 1.64 fold enrichment (6-mer frequency, TF over GST control); in the assay with SPIC it was 1.18 fold enrichment (6-mer frequency, TF over GST control); in the assay with ELF4 it was 1.27 fold enrichment (6-mer frequency, TF over GST control); with ELK4, 1.16 fold enrichment (6-mer frequency, TF over GST control). Moreover, the binding signal is 1.2 fold enrichment (6-mer frequency, TF over GST control) with ETV2; 1.24 fold enrichment (6-mer frequency, TF over GST control) with ELF3; 2.05 fold enrichment (6-mer frequency, TF over GST control) with CRX; 1.22 fold enrichment (6-mer frequency, TF over GST control) with ETV1; 1.08 fold enrichment (6-mer frequency, TF over GST control) with ERF; 1.21 fold enrichment (6-mer frequency, TF over GST control) with ETV3L. The binding signal was 1.17 fold enrichment (6-mer frequency, TF over GST control) with ETS2; 1.15 fold enrichment (6-mer frequency, TF over GST control) with SPDEF; 1.25 fold enrichment (6-mer frequency, TF over GST control) in the assay with ETV7; 1.2 fold enrichment (6-mer frequency, TF over GST control) in the assay with ELF5; 1.17 fold enrichment (6-mer frequency, TF over GST control) in the assay with ETV3; 1.23 fold enrichment (6-mer frequency, TF over GST control) with ETV6.
